About 83,000 compounds went through this panel and 20% of them were active in at least one assay; those are over-represented in the sample as a whole.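 Each cell line was grown in a 96-well plate and treated with one concentration of compound for 48 hours. Values below 10 were considered active.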 Values without a mark were called inactive. Activity calls are given as the source filed them.
system: HCT-116 colon; assay: NCI-60 one-dose screen, 48 h (100 = growth as untreated, 0 = no growth, -100 = all killed); conditions: 10 µM

Row | Structure (SMILES) | growth
1 | CCOc1ccc(Nc2nc3ccccc3nc2Nc2ccc(OCC)cc2)cc1 | 17.8%
2 | O=c1cc(-c2ccccc2)oc2cc(OCCCCNCc3ccccc3)cc(O)c12 | -73.7% (active)
3 | Cc1ccc(C(C)C)cc1NC(=O)c1ccccc1N(C)C | 68.3%
4 | CCCCSc1nc(Nc2ccc(/C(C)=N/NC(N)=S)cc2)c(C#N)c(-c2ccc(F)cc2)n1 | 36.3%
5 | O=C(c1ccc(Cl)cc1)C1[C@H](c2ccccc2Br)[C@@H](c2ccccc2)NC12C(=O)Nc1ccccc12 (some centres not stated) | 16.3%
6 | CC(=O)c1ccc(NC(=O)NCn2c(=O)[nH]c3ccccc3c2=O)cc1 | 110%
7 | [2H]C([2H])([2H])Oc1ccc2ncc(C#Cc3cncc(C(=O)Nc4ccc(CN5CCN(C)CC5)c(C(F)(F)F)c4)c3)n2n1 | -29.5% (active)
8 | O=C1Nc2cc(Cl)ccc2/C1=C/c1ccc(OCc2ccc(Br)cc2F)cc1 | -73% (active)
9 | CCCCCCCCCCCCCCCCCCCC(=O)NCCc1c[nH]c2ccc(OC(=O)CCCC(=O)OCCOOCCOOCCOOCCOOCCOOCCOOCCOOCCOOCCOOCCOOCCOOCCOC)cc12 | 32.7%
10 | C[C@H]1[C@H](C)CC[C@]2(COC(=O)CCC(=O)NCC#CCN3CCNCC3)CC[C@]3(C)C(=CC[C@@H]4[C@@]5(C)CCCNC(C)(C)[C@@H]5CC[C@]43C)[C@H]12 | 10.5%
11 | COc1ccc2nc(Cl)c(-c3cc(-c4ccccc4)nc(N)n3)cc2c1 | -92.1% (active)
12 | COc1ccc(CN2[C@H](C(=O)NCCCCCCC(=O)NO)Cc3c([nH]c4ccccc34)[C@H]2C2CC2)cc1 | 2.09% (active)

Source: PubChem BioAssay (NCI)
